Structures are written as SMILES. Hit rate of the full screen: of about 39,000 compounds, about 3,300 (8.5%) were called active. What follows is part of a selection rich in actives, with near analogues and random picks from the rest.

The subject of this test is HepG2. As to the kind of experiment: cytotoxicity call (relative viability < 0.9). Particulars: 10 µM.
Consider `CN1CCN(C(=O)C[C@@H]2CC[C@H]3[C@H](COc4ccc(NC(=O)c5cscn5)cc4C(=O)N3C)O2)CC1`, for which the cytotoxicity call was “inactive”.

In the case of `NC(=O)CC[C@H]1CCCNC1`, the cytotoxicity call was “inactive”. Turning to `COCCNC(=O)C[C@@H]1CC[C@H]2[C@@H](COC[C@@H](O)CN2S(=O)(=O)c2ccccc2F)O1`, the cytotoxicity call was “inactive”. With `C[C@@H]1CN([C@@H](C)CO)C(=O)c2cccc(NS(C)(=O)=O)c2O[C@@H]1CN(C)Cc1ccc(C(F)(F)F)cc1`, the cytotoxicity call is “inactive”. Regarding `C[C@@H]1CN([C@@H](C)CO)C(=O)c2cccc(NC(=O)c3ccc(-c4nccs4)cc3)c2O[C@H]1CN(C)C(=O)Nc1ccccc1`, the cytotoxicity call was “inactive”. Under `CCNC(=O)c1sc(C)nc1N` stands “active”; under `O=C(C[C@@H]1C[C@@H]2c3cc(NC(=O)Nc4ccc(C(F)(F)F)cc4)ccc3O[C@@H]2[C@H](CO)O1)NCCc1ccccc1`, “inactive”; under `C[C@@H]1CN([C@H](C)CO)C(=O)c2cc(NC(=O)Nc3ccc(F)cc3)ccc2O[C@@H](C)CCCCO[C@H]1CN(C)S(=O)(=O)c1ccccc1`, “inactive”. As to `COc1ccc(S(=O)(=O)Nc2ccc3c(c2)C(=O)N([C@@H](C)CO)C[C@H](C)[C@H](CN(C)Cc2ccc(-c4ccccc4)cc2)O3)cc1`, the cytotoxicity call is “inactive”.

As for `C[N+]1(C)C[C@H](O)[C@H](C(=O)O)C1`, the cytotoxicity call was “active”. For `COCC(=O)N(C)C[C@H]1Oc2cc(C#C[C@@H](C)O)ccc2S(=O)(=O)N([C@@H](C)CO)C[C@H]1C`, the cytotoxicity call is “inactive”. For `Cc1ccc[nH]c1=O`, the cytotoxicity call was “inactive”. Under `C[C@H](CO)N1C[C@H](C)[C@@H](CN(C)C(=O)Nc2cccc3ccccc23)OCCCC[C@H](C)Oc2ccc(NS(=O)(=O)c3ccccc3)cc2C1=O` stands “inactive”; under `C[C@@H]1CN([C@H](C)CO)S(=O)(=O)c2ccc(-c3cccc(C#N)c3)cc2O[C@H]1CN(C)C(=O)c1cccnc1`, “inactive”; under `C[C@H](CO)N1C[C@H](C)[C@@H](CN(C)C(=O)Nc2cccc3ccccc23)OCCCC[C@H](C)Oc2ccc(NC(=O)C3CCCCC3)cc2C1=O`, “inactive”. As to `C[C@@H]1CN([C@@H](C)CO)C(=O)c2c(c3ccccc3n2C)-c2ccccc2CO[C@@H]1CN(C)Cc1ccc(O)cc1`, the cytotoxicity call is “inactive”. Consider `CC(C)NC(=O)N(C)C[C@H]1Oc2ccc(NC(=O)CCC(F)(F)F)cc2CC(=O)N([C@@H](C)CO)C[C@@H]1C`, for which the cytotoxicity call was “active”. For `N#CCC(=O)Nc1ccncc1`, the cytotoxicity call was “inactive”. For the compound `O=C(Nc1ccc(-c2nc3ccc(NC(=O)c4ccc(Cl)cc4)cc3[nH]2)cc1)c1ccc(Cl)cc1`, the cytotoxicity call is “active”.

Turning to `C[C@@H]1CCCCO[C@@H](CN(C)Cc2ccc3c(c2)OCO3)[C@H](C)CN([C@H](C)CO)C(=O)c2cc(NC(=O)C3CCCCC3)ccc2O1`, the cytotoxicity call was “inactive”.
